From PubChem BioAssay
Activity calls are given as the source filed them.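 The calls were made as follows, unless noted: active = inhibition of the reporter signal at or above 50%; inactive = inhibition below 50%.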

Key:
[1] = inhibitors of TNFa-induced NFkB p65 translocation, primary screen, imaging, HUVEC, MLSMR starter and 10KST1 sets (AID 438;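 active = inhibition above 20% together with a positive visual image hit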;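 also: compound added about 3h40 before a 20 min TNFalpha stimulation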;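 as to inhibition: signal is the nuclear over cytoplasmic p65 intensity ratio per well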); conditions: HUVEC TNFa-induced p65 nuclear translocation; cell count: measured here: nuclei count (cytotoxicity indicator), at 2.08 µM; inhibition: at 2 µM, stronger effect = higher value, 0% TNFa-plus-vehicle, 100% no-TNFa wells
[2] = inhibitors of mutant huntingtin aggregation, primary screen, imaging, exon1htt(103Q)mCFP cells, high-content imaging (AID 483;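 active = visual image review flags a hit and inhibition of aggregation exceeds 20%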;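 also: compound exposure lasted 3 days before fixation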;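 as to nuclei count: percent of the per-plate median nuclei count of sample wells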); conditions: exon1htt(103Q)mCFP cell line, aggregate imaging, at 2 µM; inhibition of aggregation: stronger effect = higher value; nuclei count: measured here: cell count, toxicity
[3] = inhibitors of E-selectin induction by TNFa, primary screen, imaging, HUVEC, immunofluorescence, MLSMR starter and 10KST1 sets (AID 487;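 active = visually confirmed hit in the image check and inhibition above 20%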;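 as to inhibition: signal is fraction of cell area covered by stained E-selectin grains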;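 as to nuclei count: 100% = median nuclei count of all wells on the same plate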); conditions: HUVEC TNFalpha-induced E-selectin immunofluorescence imaging, at 2 µM; inhibition: stronger effect = higher value; nuclei count: measured here: cell number, toxicity
[4] = target: Voltage-gated potassium channel subunit beta-2 (Rattus norvegicus) (UniProt P62483); assay: KvBeta enzyme negative modulators, primary screen, biochemical, NADPH fluorescence (AID 622;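 active = fluorescence slope higher than the sample average by over 3 SD, cut at about -0.22 in these data, passing the limit was not always enough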;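 also: slope of raw intensity against log time taken from 70 to 1610 s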); conditions: recombinant KvBeta, 4-cyanobenzaldehyde reduction, at 10 µM, stronger effect = higher value
Sequence of Voltage-gated potassium channel subunit beta-2 (Rattus norvegicus) (P62483 whole entry, looked up): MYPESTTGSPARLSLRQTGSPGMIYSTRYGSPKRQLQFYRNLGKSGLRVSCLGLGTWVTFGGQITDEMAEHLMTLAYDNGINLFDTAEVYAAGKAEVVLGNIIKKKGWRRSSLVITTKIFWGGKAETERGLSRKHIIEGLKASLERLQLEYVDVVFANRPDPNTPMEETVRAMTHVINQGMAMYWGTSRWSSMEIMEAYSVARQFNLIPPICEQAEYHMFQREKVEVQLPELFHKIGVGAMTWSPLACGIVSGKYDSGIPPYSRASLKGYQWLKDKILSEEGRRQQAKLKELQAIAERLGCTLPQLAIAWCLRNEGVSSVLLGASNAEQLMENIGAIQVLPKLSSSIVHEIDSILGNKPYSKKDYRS

[5] = target: Voltage-gated potassium channel subunit beta-2 (Rattus norvegicus) (UniProt P62483); assay: KvBeta positive modulators, primary screen, biochemical, NADPH fluorescence (AID 623;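 active = NADPH fluorescence slope more negative than the mean of all samples by about 3 SD, 99.7% confidence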;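 also: fluorescence intensity change per second fitted from 20 to 320 s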); conditions: Recombinant KvBeta, NADPH fluorescence decrease slope, 10 min; at 10 µM; stronger effect = lower value
[6] = target: Alpha-2C adrenergic receptor (Homo sapiens) (UniProt P18825); assay: modulators of alpha2C/GIRK thallium flux, primary screen, cell-based, HEK293 alpha2C/GIRK1/2 (AID 624;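 active = fluorescence slope after compound addition differing from the mean of all screened samples at 99.7% confidence, in either direction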;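 also: slope of fluorescence ratio to pre-addition baseline per second over 15 to 24 s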); conditions: thallium flux BTC fluorescence, at 10 µM, actives lie on both sides
Sequence of Alpha-2C adrenergic receptor (Homo sapiens) (P18825 whole entry, looked up): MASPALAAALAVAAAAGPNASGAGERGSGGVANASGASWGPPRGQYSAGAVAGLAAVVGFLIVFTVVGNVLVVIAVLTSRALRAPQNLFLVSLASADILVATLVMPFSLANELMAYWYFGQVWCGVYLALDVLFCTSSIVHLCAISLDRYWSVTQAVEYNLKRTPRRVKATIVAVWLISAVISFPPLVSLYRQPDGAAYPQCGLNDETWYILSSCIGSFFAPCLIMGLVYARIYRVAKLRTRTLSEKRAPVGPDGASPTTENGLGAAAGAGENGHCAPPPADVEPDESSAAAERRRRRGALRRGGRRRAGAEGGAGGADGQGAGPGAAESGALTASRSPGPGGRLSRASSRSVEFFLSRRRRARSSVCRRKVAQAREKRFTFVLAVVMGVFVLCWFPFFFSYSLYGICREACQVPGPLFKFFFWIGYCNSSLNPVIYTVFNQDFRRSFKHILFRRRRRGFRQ

[7] = inhibitors of Sendai virus-induced IRF3 signaling, primary screen, TLR/RLR signaling modifier project, cell-based, Sendai virus stimulus, luciferase, 10K MLSCN set (AID 602276;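 active = inhibition at or above 50% at 10 µM; inactive = inhibition below 50%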;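 also: firefly luciferase from ISG56 promoter only with Renilla not read in this screen; 0% = Sendai virus plus DMSO and 100% = medium plus DMSO without virus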); conditions: HEK293 RL24 IRF3 luciferase reporter, at 10 µM, stronger effect = higher value
[8] = inhibitors of poly I:C-induced TLR3 signaling, primary screen, cell-based, poly I:C stimulus, luciferase, 10K MLSCN set (AID 602277); conditions: HEK293-TLR3 RL24 IRF3 luciferase reporter, at 10 µM, stronger effect = higher value

Structure (SMILES)	cell count [1]	inhibition [1]	inhibition of aggregation [2]	nuclei count [2] [%]	inhibition [3]	nuclei count [3] [%]	fluorescence slope [4]	NADPH fluorescence slope [5]	slope [6]	inhibition [7]	inhibition [8]
Cn1c(=O)c(=O)n(C)c2cc(S(=O)(=O)Nc3ccc4c(c3)OCCO4)ccc21	354	-1.2% (inactive)	-18.4% (inactive)	106	-21.4% (inactive)	108	-0.421 (inactive)	-5.4e-05 (inactive)	0.00519 (inactive)	45.1% (inactive)	35.8% (inactive)
Cc1ccccc1Cn1ccc(NC(=O)c2onc(C)c2Cl)n1	654	-1.6% (inactive)	28.9% (inactive)	118	-52.1% (inactive)	106	-0.425 (inactive)	-4.5e-05 (inactive)	0.00472 (inactive)	-15.7% (inactive)	-37% (inactive)
Cc1ccccc1NS(=O)(=O)c1cc(S(C)(=O)=O)ccc1Cl	552	7.7% (inactive)	-3% (inactive)	102	-43.9% (inactive)	119	-0.436 (inactive)	2.4e-05 (inactive)	0.00562 (inactive)	-5.83% (inactive)	4.63% (inactive)
COCCOC(=O)c1[nH]c2c(c1C)C(=O)CC(c1ccc(N(C)C)cc1)C2 (stereo not drawn)	342	-4.6% (inactive)	-19% (inactive)	105	21.3% (inactive)	83.3	-0.534 (inactive)	1.4e-05 (inactive)	0.00456 (inactive)	-15.6% (inactive)	-26.9% (inactive)
CC(=O)c1c(C)nn(C(C)CC(=O)O)c1C (stereo not drawn)	784	-12.6% (inactive)	5.2% (inactive)	114	-27.1% (inactive)	99	-0.509 (inactive)	-2.6e-05 (inactive)	0.00713 (inactive)	8.2% (inactive)	19.7% (inactive)
CC1CCCCC1NC(=O)CCCc1nc2ccccc2c(=O)[nH]1 (stereo not drawn)	364	-2.1% (inactive)	5.3% (inactive)	87.7	-11.1% (inactive)	79.6	-0.618 (inactive)	-2.3e-05 (inactive)	0.00379 (inactive)	7.71% (inactive)	17.2% (inactive)
COc1cccc(N2CCN(Cc3nc(N)nc(Nc4ccccc4)n3)CC2)c1	463	-12.5% (inactive)	18.2% (inactive)	84.7	44.7% (inactive)	93.5	-0.479 (inactive)	-5.8e-06 (inactive)	0.00543 (inactive)	0.669% (inactive)	15.7% (inactive)
CC(CCC(=O)Nc1nncs1)C(=O)O (stereo not drawn)	527	-0.8% (inactive)	1.4% (inactive)	97	-52.1% (inactive)	123	-0.535 (inactive)	-5.2e-05 (inactive)	0.00611 (inactive)	9.72% (inactive)	20.3% (inactive)
COc1ccc(C2CC(=O)C(C=NCCCN3CCOCC3)=C(O)C2)cc1 (stereo not drawn)	392	-4.9% (inactive)	14% (inactive)	80.7	3% (inactive)	87.7	-0.351 (inactive)	-1.5e-05 (inactive)	0.00635 (inactive)	14.7% (inactive)	32.7% (inactive)
CC(C)(Oc1ccc(Cl)cc1)C(=O)NC1CCSC1=O (stereo not drawn)	620	-7.5% (inactive)	-23.8% (inactive)	112	-63.4% (inactive)	103	-0.502 (inactive)	-2.8e-05 (inactive)	0.00406 (inactive)	10.9% (inactive)	15.9% (inactive)
CCOC(=O)C1=C(NC#N)OC(C)=C(C)C1c1ccc(O)cc1 (stereo not drawn)	276	1% (inactive)	-12.7% (inactive)	117	15.8% (inactive)	100	-0.487 (inactive)	-1.5e-05 (inactive)	0.00651 (inactive)	20.5% (inactive)	18.3% (inactive)
CCOC(=O)N1CCC(N(CCCOC)C(=O)Nc2ccc(CC)cc2)CC1	574	2.2% (inactive)	-21.3% (inactive)	106	12.1% (inactive)	93.2	-0.531 (inactive)	-2.6e-05 (inactive)	0.00487 (inactive)	4.87% (inactive)	9.22% (inactive)
COc1cc(OC)nc(NC(=O)CSc2nc3ccccc3o2)n1	740	-0.3% (inactive)	-30.6% (inactive)	102	-18.2% (inactive)	107	-0.609 (inactive)	-2.6e-05 (inactive)	0.00329 (inactive)	12.8% (inactive)	-3.75% (inactive)
CC1(C)Cc2cccc(OCC(=O)O)c2O1	635	-2.7% (inactive)	-1% (inactive)	100	-111% (inactive)	108	-0.423 (inactive)	-2.7e-05 (inactive)	0.00676 (inactive)	11.4% (inactive)	17.1% (inactive)
Cc1cc(C)c2ccc(N)nc2c1O	408	0.1% (inactive)	22.6% (inactive)	6.8	41.6% (inactive)	107	-0.462 (inactive)	-5e-05 (inactive)	0.00457 (inactive)	21% (inactive)	29.8% (inactive)
COc1c(C(=O)Nc2c(C)n(C)n(-c3ccccc3)c2=O)ccc2ccccc12	239	-1.7% (inactive)	16.4% (inactive)	63.2	-68.7% (inactive)	117	-0.512 (inactive)	-3.9e-05 (inactive)	0.00486 (inactive)	6.79% (inactive)	11.2% (inactive)
COc1ccc(S(=O)(=O)N2CCN(Cc3ccc(Cl)cc3)CC2)cc1	554	-5.4% (inactive)	24.4% (inactive)	61.1	-97.9% (inactive)	148	-0.458 (inactive)	-9.2e-06 (inactive)	0.00502 (inactive)	0.485% (inactive)	-1.64% (inactive)
CCOC(=O)CNC(=O)CSc1ncnc2c1cnn2Cc1ccccc1	597	12.6% (inactive)	-12.1% (inactive)	103	-157% (inactive)	134	-0.374 (inactive)	-0.000157 (inactive)	0.0067 (inactive)	2.57% (inactive)	24.8% (inactive)
COc1cccc(C(=O)CN2CCC(NC(=O)NC3CCCCC3)CC2)c1	513	-25.5% (inactive)	10.5% (inactive)	51.6	-26.9% (inactive)	114	-0.393 (inactive)	-3.8e-05 (inactive)	0.00349 (inactive)	7.64% (inactive)	-12.8% (inactive)
CCC(C)(C(=O)NC1CCCC1)N(Cc1cccs1)C(C)=O (stereo not drawn)	472	6.2% (inactive)	-9.4% (inactive)	115	-15% (inactive)	93.8	-0.491 (inactive)	-1.6e-05 (inactive)	0.00646 (inactive)	14.8% (inactive)	24.4% (inactive)
CC(=O)Nc1ccc(S(=O)(=O)N2CCC(c3nc4ccccc4[nH]3)CC2)cc1	232	0% (inactive)	14.3% (inactive)	93.3	17.7% (inactive)	84.3	-0.584 (inactive)	-6.2e-05 (inactive)	0.00595 (inactive)	7.22% (inactive)	17.6% (inactive)
CCCCn1nc(C(=O)N2CCc3ccccc32)c2ccccc2c1=O	423	-9% (inactive)	-20.9% (inactive)	112	36.5% (inactive)	41.8	-0.473 (inactive)	2e-05 (inactive)	0.0045 (inactive)	-1.51% (inactive)	20.2% (inactive)
COC(=O)c1ccsc1NC(=O)CN1C(=O)CCC1=O	479	-5.9% (inactive)	2.9% (inactive)	86.8	-15.8% (inactive)	100	-0.476 (inactive)	-3.2e-05 (inactive)	0.0049 (inactive)	-11.8% (inactive)	-9.21% (inactive)
CCn1c(C)c(CCC(=O)O)c(=O)n2nc(-c3ccccc3OC)cc12	400	7.4% (inactive)	0% (inactive)	103	-121% (inactive)	108	-0.548 (inactive)	-1.2e-05 (inactive)	0.00427 (inactive)	-9.14% (inactive)	2.68% (inactive)
Cc1ccc(S(=O)(=O)Nc2nc3ccccc3nc2NCc2ccco2)cc1	686	7.1% (inactive)	-2% (inactive)	103	-39.6% (inactive)	110	-0.376 (inactive)	6.7e-06 (inactive)	0.00699 (inactive)	-21.6% (inactive)	-121% (inactive)
CCCCn1c2c(c3ccccc31)CCc1nonc1-2	664	-4% (inactive)	8.5% (inactive)	75.1	-16.7% (inactive)	100	-0.601 (inactive)	4.9e-06 (inactive)	0.00755 (inactive)	-16.3% (inactive)	13.4% (inactive)
CCOC(=O)C1CCCN(C/C(O)=C(\C#N)c2nc(-c3ccc(Cl)cc3)cs2)C1 (stereo not drawn)	479	1% (inactive)	-6.9% (inactive)	112	-39.9% (inactive)	120	-0.499 (inactive)	-3.4e-06 (inactive)	0.00581 (inactive)	14.3% (inactive)	2.09% (inactive)
Cc1ccc(S(=O)(=O)N2CCOCC(=O)NCCOCCNC(=O)COCC2)cc1	592	2.1% (inactive)	-15.3% (inactive)	116	-89.9% (inactive)	108	-0.622 (inactive)	-2.4e-05 (inactive)	0.00426 (inactive)	9.52% (inactive)	9.55% (inactive)
